Experimental data reported in PubChem BioAssay (NCATS).
Inconclusive results are not listed. Where a call stands in place of a potency, no number is given. Calls of active or inactive are those of the source. Unless noted, the call rests on the fitted dose curve; in most records, active means well fitted curve in the direction sought with a large enough effect in the repeat runs; inconclusive means weak or mixed curves; inactive means no such curve, though single readings can be large; an effect the other way counts as inactive or inconclusive.

Experiments:
[1] = target: Cytochrome P450 2D6 (Homo sapiens) (UniProt P10635); assay: Cytochrome P450 family 2 subfamily D member 6 (CYP2D6) small molecule antagonists: luciferase biochemical (cell-free) qHTS assay (AID 1645840); further: nearly all actives have a fitted effect of over 55% in size; further: potency means the concentration at half of the fitted maximal effect
Cytochrome P450 2D6 (Homo sapiens), sequence (P10635 whole entry, looked up): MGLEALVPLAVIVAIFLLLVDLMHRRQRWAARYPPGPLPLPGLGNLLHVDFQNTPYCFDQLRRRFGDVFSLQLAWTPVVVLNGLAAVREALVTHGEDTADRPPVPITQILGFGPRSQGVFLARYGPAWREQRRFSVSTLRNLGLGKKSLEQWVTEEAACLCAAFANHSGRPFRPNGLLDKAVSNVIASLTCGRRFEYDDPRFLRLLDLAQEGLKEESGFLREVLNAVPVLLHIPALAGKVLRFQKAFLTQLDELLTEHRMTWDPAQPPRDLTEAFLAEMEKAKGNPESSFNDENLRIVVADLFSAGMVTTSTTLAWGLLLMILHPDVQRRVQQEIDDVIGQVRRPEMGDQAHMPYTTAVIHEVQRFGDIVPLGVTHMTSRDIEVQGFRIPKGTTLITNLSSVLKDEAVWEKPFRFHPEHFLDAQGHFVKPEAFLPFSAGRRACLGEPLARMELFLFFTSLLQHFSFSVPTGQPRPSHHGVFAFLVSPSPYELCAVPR
Method in brief: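 P450-Glo CYP2D6 system: proluciferin substrate converted by enzyme to luciferin, read by luminescence proportional to activity. Enzyme-substrate mix with compound 10 min at room temperature, then NADPH regeneration 1 h before detection reagent.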

[2] = target: Cytochrome P450 3A4 (Homo sapiens) (UniProt P08684); assay: Cytochrome P450 family 3 subfamily A member 4 (CYP3A4) small molecule antagonists: luciferase qHTS assay (AID 1645841); further: nearly all actives have a fitted effect of over 45% in size; further: potency means the concentration at half of the fitted maximal effect
Cytochrome P450 3A4 (Homo sapiens), sequence (P08684 whole entry, looked up): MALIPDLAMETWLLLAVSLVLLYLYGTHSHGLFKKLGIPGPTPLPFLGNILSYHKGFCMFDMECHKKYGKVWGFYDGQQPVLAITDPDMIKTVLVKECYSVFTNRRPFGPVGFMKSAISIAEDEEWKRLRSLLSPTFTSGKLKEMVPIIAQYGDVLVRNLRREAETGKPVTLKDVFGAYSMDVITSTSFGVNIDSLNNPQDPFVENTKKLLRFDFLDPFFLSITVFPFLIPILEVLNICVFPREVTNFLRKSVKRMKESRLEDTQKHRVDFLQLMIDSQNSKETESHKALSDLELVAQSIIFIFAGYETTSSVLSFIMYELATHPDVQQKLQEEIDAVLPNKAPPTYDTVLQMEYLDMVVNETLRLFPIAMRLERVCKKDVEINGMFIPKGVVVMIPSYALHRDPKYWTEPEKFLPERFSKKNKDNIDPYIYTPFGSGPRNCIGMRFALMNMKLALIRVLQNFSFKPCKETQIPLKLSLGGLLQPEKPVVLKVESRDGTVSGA
Method in brief: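 P450-Glo CYP3A4 enzyme with proluciferin substrate was preincubated with DMSO-dissolved compounds for 10 min at room temperature. NADPH regeneration solution started a 1 h reaction. Detection reagent stopped it, and luminescence was read after 20 min.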

[3] = target: Cytochrome P450 2C9 (Homo sapiens) (UniProt P11712); assay: Cytochrome P450 family 2 subfamily C member 9 (CYP2C9) small molecule antagonists: luciferase biochemical (cell-free) qHTS assay (AID 1645842); further: nearly all actives have a fitted effect of over 55% in size; further: potency means the concentration at half of the fitted maximal effect
Cytochrome P450 2C9 (Homo sapiens), sequence (P11712 whole entry, looked up): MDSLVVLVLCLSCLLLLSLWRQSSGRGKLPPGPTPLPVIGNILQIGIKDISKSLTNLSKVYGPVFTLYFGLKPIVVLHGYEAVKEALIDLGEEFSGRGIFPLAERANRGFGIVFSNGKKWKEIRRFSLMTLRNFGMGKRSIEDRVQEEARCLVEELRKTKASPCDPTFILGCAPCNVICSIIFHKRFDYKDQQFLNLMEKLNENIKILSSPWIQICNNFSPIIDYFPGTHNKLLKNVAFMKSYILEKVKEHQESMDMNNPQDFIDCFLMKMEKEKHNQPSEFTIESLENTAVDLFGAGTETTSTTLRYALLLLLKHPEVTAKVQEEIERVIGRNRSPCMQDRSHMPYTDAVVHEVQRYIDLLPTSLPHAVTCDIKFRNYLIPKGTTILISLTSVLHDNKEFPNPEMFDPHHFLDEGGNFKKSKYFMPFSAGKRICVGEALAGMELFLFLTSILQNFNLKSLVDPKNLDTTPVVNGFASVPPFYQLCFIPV
Method in brief: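 P450-Glo CYP2C9 system: proluciferin substrate with enzyme in mix containing 0.4% BSA, 10 min at room temperature, then NADPH regeneration solution added and incubated 1 h at 37C. Detection reagent stopped reaction; luminescence read after 20 min as RLU.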

[4] = Primary qHTS for inhibitors of nuclear receptor binding SET domain protein 2 (NSD2) in an isogenic RCH-ACV NSD2 p.E1099K mutant (9B) (AID 1645876; active means well fitted curve in the direction sought with a large enough effect; an effect the other way counts as inactive or inconclusive; further: nearly all actives have a fitted effect of over 70% in size; further: potency means the concentration at half of the fitted maximal effect)
[5] = Cytotoxicity counterscreen for inhibitors of SARS-CoV-2 cell entry (AID 1645845; calls by dose curve; further: nearly all actives have a fitted effect of over 50% in size)
Method in brief: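 After a 15 min room-temperature ATPLite 1step step, luminescence reflected ATP remaining in HEK293-ACE2 cells exposed to compound for 1 h plus 48 h at 37 C, with percent activity set by cell and no-cell controls.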

[6] = Primary qHTS to identify inhibitors of SARS-CoV-2 cell entry (AID 1645846; calls by dose curve; further: nearly all actives have a fitted effect of over 45% in size; further: potency means the concentration at half of the fitted maximal effect); settings: activity change, negative = inhibition: at 57.1 µM (top of the series) unless noted
Method in brief: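 Using luciferase-reporting pseudoviruses carrying Wuhan-Hu-1 spike, the screen tracks entry into stably ACE2-expressing cells over 48 hr. Activity is expressed relative to spike particles versus particles lacking any fusion protein.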

[7] = target: N-terminal Xaa-Pro-Lys N-methyltransferase 1 (Homo sapiens) (UniProt Q9BV86); assay: Confirmatory qHTS for Inhibitors of N-terminal methyltransferase 1 (NTMT1): MTaseGlo Assay (AID 1645874; active means well fitted curve in the direction sought with a large enough effect; an effect the other way counts as inactive or inconclusive; further: potency means the concentration at half of the fitted maximal effect; nearly all actives have a fitted effect of over 65% in size)
N-terminal Xaa-Pro-Lys N-methyltransferase 1 (Homo sapiens), sequence (Q9BV86 whole entry, looked up): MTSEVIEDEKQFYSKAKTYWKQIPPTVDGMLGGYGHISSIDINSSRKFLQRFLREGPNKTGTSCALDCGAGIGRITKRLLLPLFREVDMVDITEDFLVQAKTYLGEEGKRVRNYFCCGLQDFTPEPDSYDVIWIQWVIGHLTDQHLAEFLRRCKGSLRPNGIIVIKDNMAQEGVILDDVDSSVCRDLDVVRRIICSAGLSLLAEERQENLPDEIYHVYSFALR
Method in brief: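 Enzyme mix (125 nM NTMT1, 100 uM SAM) + compound, 15 min RT; + 1 uM SPKRIA, 30 min RT, dark; MTase-Glo reagent 30 min, detection solution 30 min; luminescence. % inhibition vs no-enzyme/DMSO controls, 4-parameter Hill fit.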

[8] = Primary qHTS for inhibitors of nuclear receptor binding SET domain protein 2 (NSD2) in an RCH-ACV wild type WT cells (2C) (AID 1645877; active means well fitted curve in the direction sought with a large enough effect; an effect the other way counts as inactive or inconclusive; further: nearly all actives have a fitted effect of over 70% in size; further: potency means the concentration at half of the fitted maximal effect)
[9] = target: Papain (Carica papaya) (UniProt P00784); assay: Primary qHTS assay for inhibitors of the protease papain (AID 1645873; active means well fitted curve in the direction sought with a large enough effect; an effect the other way counts as inactive or inconclusive;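 further: papain turnover of Z-FR-AMC read as the AMC fluorescence gain over 10 min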)
Papain (Carica papaya), sequence (P00784 whole entry, looked up): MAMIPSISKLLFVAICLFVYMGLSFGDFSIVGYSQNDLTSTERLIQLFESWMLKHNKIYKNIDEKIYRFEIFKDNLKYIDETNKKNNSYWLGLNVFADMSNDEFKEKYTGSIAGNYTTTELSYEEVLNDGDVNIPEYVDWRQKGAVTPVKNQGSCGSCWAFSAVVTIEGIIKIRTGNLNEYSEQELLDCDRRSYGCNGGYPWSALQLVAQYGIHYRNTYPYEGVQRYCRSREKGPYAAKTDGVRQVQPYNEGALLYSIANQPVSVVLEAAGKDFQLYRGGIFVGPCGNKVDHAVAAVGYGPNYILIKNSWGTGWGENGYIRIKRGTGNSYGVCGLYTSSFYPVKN

## C[C@H]1CNCCc2ccc(Cl)cc21
[1]
  Potency: 1.95 µM (active)
[2]
  Potency: inactive
[3]
  Potency: inactive
[4]
  Potency: inactive

## Cc1cccc(Cc2cnc[nH]2)c1C
[1]
  Potency: 0.871 µM (active)
[3]
  Potency: 0.123 µM (active)
[5]
  Potency: inactive
[6]
  activity change, negative = inhibition: -1.14%

## CCC1(CC)C(=O)NC(=O)NC1=O
[1]
  Potency: inactive
[2]
  Potency: inactive
[3]
  Potency: inactive

## O=C(N[C@H]1N=C(c2ccccc2F)c2cccc3c2N(CC3)C1=O)c1cc2ccccc2[nH]1
[1]
  Potency: inactive
[3]
  Potency: 6.92 µM (active)
[5]
  Potency: inactive
[6]
  activity change, negative = inhibition: -28.2%

## ClCCCN1CCN(c2cccc(Cl)c2)CC1
[1]
  Potency: 1.1 µM (active)
[2]
  Potency: inactive
[4]
  Potency: inactive

## Sc1ccccc1Cl
[1]
  Potency: inactive
[3]
  Potency: inactive

## CC[C@H]1C[C@@H]2C[C@H]3c4[nH]c5ccc(OC)cc5c4CCN(C2)[C@@H]13
[1]
  Potency: 0.278 µM (active)
[3]
  Potency: inactive

## c1cc2c(c(N3CCNCC3)c1)OCCO2
[1]
  Potency: inactive
[3]
  Potency: inactive

## CC(C)=C[C@@H]1[C@@H](C(=O)OCc2coc(Cc3ccccc3)c2)C1(C)C
[1]
  Potency: inactive
[3]
  Potency: 7.76 µM (active)

## Cc1ccc([N+](=O)[O-])[c]2c1[O][Hg]2
[1]
  Potency: 0.347 µM (active)
[2]
  Potency: 0.977 µM (active)
[3]
  Potency: 0.436 µM (active)
[6]
  Potency: 5.62 µM (active)
[7]
  Potency: 0.728 µM (active)
[4]
  Potency: 0.0841 µM (active)
[8]
  Potency: 0.168 µM (active)

## CCOP(=S)(OCC)O/N=C(\C#N)c1ccccc1
[1]
  Potency: 13.8 µM (active)
[3]
  Potency: 2.19 µM (active)

## COc1cc(C[C@@H](C)N)c(OC)cc1Br
[1]
  Potency: 25.9 µM (active)
[3]
  Potency: inactive

## CCCN(CCC)CCc1c[nH]c2ccccc12
[1]
  Potency: 0.394 µM (active)
[2]
  Potency: inactive
[3]
  Potency: inactive

## CN1CCC(N(Cc2ccccc2)c2ccccc2)CC1
[1]
  Potency: 0.11 µM (active)
[3]
  Potency: inactive

## CCCCCCCCCCCCOS(=O)(=O)O
[1]
  Potency: inactive
[3]
  Potency: inactive
[5]
  Potency: inactive
[6]
  activity change, negative = inhibition: -9.15%

## C[C@]12C=CC(=O)C=C1CC[C@@H]1[C@@H]2CC[C@@]2(C)[C@H]1CC[C@]2(C)O
[1]
  Potency: inactive
[2]
  Potency: inactive
[3]
  Potency: inactive
[4]
  Potency: 23.7 µM (active)

## CCCC(C)C1(CC)C(=O)N=C(S)NC1=O (stereo unspecified)
[1]
  Potency: inactive
[3]
  Potency: 15.5 µM (active)

## NC(=O)CN1CCCC1=O
[1]
  Potency: inactive
[3]
  Potency: inactive
[5]
  Potency: inactive
[6]
  Potency: inactive
[9]
  outcome: inactive
[4]
  Potency: inactive
[8]
  Potency: inactive

## CN1C2CCC(C)(C)C1CC(OC(=O)C(O)(c1cccs1)c1cccs1)C2 (stereo unspecified)
[1]
  Potency: 13.8 µM (active)
[3]
  Potency: inactive

## CCN(CC)Cc1nccn1-c1ccc([N+](=O)[O-])cc1C(=O)c1ccccc1Cl
[1]
  Potency: 1.95 µM (active)

## O=C(CCCN1CCC(n2c(=O)[nH]c3ccccc32)CC1)c1ccc(F)cc1
[1]
  Potency: 6.92 µM (active)
[3]
  Potency: inactive
[5]
  Potency: inactive

## O=C(NC(=O)c1c(F)cccc1F)Nc1cc(Cl)c(OC(F)(F)C(F)C(F)(F)F)cc1Cl (stereo unspecified)
[1]
  Potency: inactive
[3]
  Potency: 19.5 µM (active)
[5]
  Potency: inactive

## CNC(=O)NC(O)C(Cl)(Cl)Cl (stereo unspecified)
[1]
  Potency: inactive
[3]
  Potency: inactive

## COP(=S)(OC)Oc1ccc(Sc2ccc(OP(=S)(OC)OC)cc2)cc1
[1]
  Potency: inactive
[2]
  Potency: 7.76 µM (active)
[3]
  Potency: 15.5 µM (active)

## CN(C)CCc1c[nH]c2ccccc12
[1]
  Potency: 62.8 µM (active)
[2]
  Potency: inactive
[3]
  Potency: inactive
[4]
  Potency: inactive
[8]
  Potency: inactive

## O=C(N[C@@H]1N=C(c2ccccc2F)c2cccc3c2N(CC3)C1=O)c1cc2ccccc2[nH]1
[1]
  Potency: inactive

## CCCCC1C(=O)NC(=O)N(C2CCCCC2)C1=O (stereo unspecified)
[1]
  Potency: inactive
[3]
  Potency: 26.8 µM (active)
[5]
  Potency: inactive
[6]
  Potency: inactive

## CC1N=C(N)OC1c1ccccc1 (stereo unspecified)
[1]
  Potency: 4.92 µM (active)
[3]
  Potency: inactive

## COc1ccc(C(=O)N2CCCC2=O)cc1
[1]
  Potency: inactive
[3]
  Potency: inactive
[5]
  Potency: inactive
[6]
  Potency: inactive
  activity change, negative = inhibition: 9.75%
[9]
  outcome: inactive
[4]
  Potency: inactive
[8]
  Potency: inactive

## COc1ccc2[nH]cc(CCN(C(C)C)C(C)C)c2c1
[1]
  Potency: 3.25 µM (active)
[3]
  Potency: inactive

## CNC(C)Cc1ccc2c(c1)OCO2 (stereo unspecified)
[1]
  Potency: 0.693 µM (active)
[3]
  Potency: inactive

## CC(Cc1ccccc1)NCCCCl (stereo unspecified)
[1]
  Potency: 1.23 µM (active)
[3]
  Potency: inactive
[5]
  Potency: inactive

## CC(C)(C)OC(=O)c1ncn2c1[C@@H]1CCCN1C(=O)c1c(Br)cccc1-2
[1]
  Potency: inactive
[3]
  Potency: 4.36 µM (active)

## CN1CCc2cc(Cl)c(O)cc2[C@H]2c3ccccc3CC[C@@H]21
[1]
  Potency: 0.001 µM (active)
[3]
  Potency: inactive

## CC1COC2(c3ccccc3Cl)c3cc(Cl)ccc3NC(=O)CN12 (stereo unspecified)
[1]
  Potency: 11 µM (active)
[3]
  Potency: 24.5 µM (active)
[5]
  Potency: inactive
[6]
  Potency: inactive

## CNC(=O)Oc1cccc2ccccc12
[1]
  Potency: inactive
[3]
  Potency: inactive
[5]
  Potency: inactive
[6]
  Potency: inactive

## Cc1c(Cl)c(=O)oc2cc(OP(=O)(OCCCl)OCCCl)ccc12
[1]
  Potency: 1.55 µM (active)
[3]
  Potency: 1.23 µM (active)
[5]
  Potency: inactive
[6]
  Potency: inactive
